The results in this text go back to PubChem BioAssay (NCATS).

Inconclusive results are not listed. A number with no mark means an inactive call. Calls of active or inactive are those of the source. Calls come from the whole dose curve; as a rule, active = well fitted curve in the direction sought with a large enough effect; inconclusive = small, poorly fitted or top-dose-only effect, or another doubt; inactive = no such curve, though single readings can be large; an effect the other way counts as inactive or inconclusive.

Experiment [1] concerns the target Rap guanine nucleotide exchange factor 4 (Homo sapiens) (UniProt Q8WZA2). As to the kind of experiment: Confirmatory qHTS for agonist of cAMP-regulated guanine nucleotide exchange factor 4 (EPAC2) (AID 1645884;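 note: nucleotide exchange releases bodipy-GDP from Rap1 and this lowers its fluorescence; nearly all actives have a fitted effect of over 65% in size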; note: potency is the fitted concentration of half-maximal effect; for activation: % is set by controls: 0 for no effect and ±100 for the full control effect). (In general: qHTS replaces the single test concentration by a dilution series.)
For experiment [2] the target is unchanged. The experiment can be described thus: Confirmatory qHTS for antagonist of cAMP-regulated guanine nucleotide exchange factor 4 (EPAC2) (AID 1645885). For activity change, negative = inhibition: % is set by controls: 0 for no effect and ±100 for the full control effect. Note: nearly all actives have a fitted effect of over 25% in size. Note: potency is the fitted concentration of half-maximal effect.
The target of experiment [3] is Rap guanine nucleotide exchange factor 3 (Homo sapiens) (UniProt O95398). As to the kind of experiment: Counterscreen qHTS for antagonist of cAMP-regulated guanine nucleotide exchange factor 3 (EPAC1) (AID 1645888).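 Note: fluorescence loss as bound BODIPY-GDP is released from Rap1B; % of control where 0% means no effect.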 The method, boiled down: (§1)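 Rap1B–BODIPY-GDP (250 nM) with 50 uM GDP; compounds pin-transferred to 9.74 nM–152 uM final (activator) or from 7.32 nM upwards (inhibitor). Fluorescence Ex/Em 480/540 nm read at 5 and 30 min, then after adding cAMP or buffer, at room temperature.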

The target is the same in experiment [4]. The experiment can be described thus: Counterscreen qHTS for agonist of cAMP-regulated guanine nucleotide exchange factor 3 (EPAC1) (AID 1645889). For activation: % of control where 0% means no effect. Note: nearly all actives have a fitted effect of over 40% in size. Note: potency is the fitted concentration of half-maximal effect. The method, boiled down:
as §1
Background: The purpose of a counterscreen is to sort out artefacts and off-target activity.

The target in experiment [5] is Tumor susceptibility gene 101 protein (Homo sapiens) (UniProt Q99816). As to the kind of experiment: qHTS Assay for Iinhibitors of HIV-1 Budding by Blocking the Interaction of PTAP/TSG101: Hit Validation (AID 651600). Note: % is set by controls: 0 for no effect and ±100 for the full control effect; nearly all actives have a fitted effect of over 70% in size. An outline of the steps: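 Fluorescence polarization binding assay: Tsg101 binding domain (10 uM) mixed with compounds and FITC-labeled PTAP peptide (50 nM) in HEPES pH 7.5, 0.15 M NaCl, 0.01% Tween 20, EDTA, TCEP; 20 min at r.t.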

For experiment [6], the target named is Tyrosyl-DNA phosphodiesterase 1 (Homo sapiens) (UniProt Q9NUW8). The experiment can be described thus: Confirmation Assay for Inhibitors of Tyrosyl-DNA Phosphodiesterase (TDP1) (AID 489007). Note: potency is the fitted concentration of half-maximal effect; nearly all actives have a fitted effect of over 40% in size. The conditions noted are these: recombinant human TDP1 enzymatic activity, dose-response. The method, boiled down: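 AlphaScreen assay of tyrosine-FITC cleavage from a biotinylated DNA substrate (15 nM) by E. coli-expressed human Tdp1 (1 nM). Sequence: compound preincubation 15 min, reaction 5 min, bead detection 10 min, all at room temperature. No-enzyme wells give maximum signal.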
Tyrosyl-DNA phosphodiesterase 1 (Homo sapiens), sequence (Q9NUW8 whole entry, looked up): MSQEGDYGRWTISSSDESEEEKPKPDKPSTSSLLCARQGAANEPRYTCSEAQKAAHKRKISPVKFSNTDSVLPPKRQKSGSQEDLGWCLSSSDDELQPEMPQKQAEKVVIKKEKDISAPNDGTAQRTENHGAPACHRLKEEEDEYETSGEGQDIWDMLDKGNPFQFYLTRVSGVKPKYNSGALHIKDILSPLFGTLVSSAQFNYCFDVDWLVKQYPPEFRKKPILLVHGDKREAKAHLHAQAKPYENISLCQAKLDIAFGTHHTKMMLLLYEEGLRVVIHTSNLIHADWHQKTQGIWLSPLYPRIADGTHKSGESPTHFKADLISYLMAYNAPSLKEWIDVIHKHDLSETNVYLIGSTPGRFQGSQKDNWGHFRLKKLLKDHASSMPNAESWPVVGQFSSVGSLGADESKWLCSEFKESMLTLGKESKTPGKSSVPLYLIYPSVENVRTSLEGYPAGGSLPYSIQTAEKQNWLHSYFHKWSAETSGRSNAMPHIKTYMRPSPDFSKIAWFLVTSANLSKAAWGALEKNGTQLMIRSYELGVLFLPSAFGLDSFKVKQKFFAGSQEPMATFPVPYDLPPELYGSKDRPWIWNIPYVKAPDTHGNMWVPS

Rap guanine nucleotide exchange factor 3 (Homo sapiens), sequence (O95398 whole entry, looked up): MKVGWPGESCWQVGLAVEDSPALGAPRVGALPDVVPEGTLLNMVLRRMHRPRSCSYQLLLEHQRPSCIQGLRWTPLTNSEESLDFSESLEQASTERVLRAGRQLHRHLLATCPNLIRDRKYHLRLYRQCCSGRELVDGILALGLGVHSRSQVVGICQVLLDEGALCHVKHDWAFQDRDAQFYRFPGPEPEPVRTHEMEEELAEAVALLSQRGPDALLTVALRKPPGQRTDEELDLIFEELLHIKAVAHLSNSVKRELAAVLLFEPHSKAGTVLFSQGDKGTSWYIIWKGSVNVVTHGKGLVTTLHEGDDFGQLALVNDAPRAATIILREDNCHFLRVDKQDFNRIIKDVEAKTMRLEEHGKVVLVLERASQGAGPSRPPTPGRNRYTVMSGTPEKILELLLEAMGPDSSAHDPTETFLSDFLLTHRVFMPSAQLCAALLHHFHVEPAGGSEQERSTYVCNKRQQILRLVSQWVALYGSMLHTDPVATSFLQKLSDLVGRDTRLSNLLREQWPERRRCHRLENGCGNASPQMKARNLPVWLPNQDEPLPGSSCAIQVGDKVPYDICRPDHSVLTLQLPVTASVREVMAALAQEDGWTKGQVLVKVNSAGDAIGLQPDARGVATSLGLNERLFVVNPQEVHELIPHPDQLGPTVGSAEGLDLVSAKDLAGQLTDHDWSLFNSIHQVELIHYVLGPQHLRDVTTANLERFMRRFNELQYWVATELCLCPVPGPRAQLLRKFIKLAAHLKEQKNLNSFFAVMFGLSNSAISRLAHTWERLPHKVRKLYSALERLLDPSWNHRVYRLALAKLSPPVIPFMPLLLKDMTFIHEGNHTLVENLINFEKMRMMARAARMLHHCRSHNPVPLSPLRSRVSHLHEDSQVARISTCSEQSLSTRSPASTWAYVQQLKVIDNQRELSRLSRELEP
Rap guanine nucleotide exchange factor 4 (Homo sapiens), sequence (Q8WZA2 whole entry, looked up): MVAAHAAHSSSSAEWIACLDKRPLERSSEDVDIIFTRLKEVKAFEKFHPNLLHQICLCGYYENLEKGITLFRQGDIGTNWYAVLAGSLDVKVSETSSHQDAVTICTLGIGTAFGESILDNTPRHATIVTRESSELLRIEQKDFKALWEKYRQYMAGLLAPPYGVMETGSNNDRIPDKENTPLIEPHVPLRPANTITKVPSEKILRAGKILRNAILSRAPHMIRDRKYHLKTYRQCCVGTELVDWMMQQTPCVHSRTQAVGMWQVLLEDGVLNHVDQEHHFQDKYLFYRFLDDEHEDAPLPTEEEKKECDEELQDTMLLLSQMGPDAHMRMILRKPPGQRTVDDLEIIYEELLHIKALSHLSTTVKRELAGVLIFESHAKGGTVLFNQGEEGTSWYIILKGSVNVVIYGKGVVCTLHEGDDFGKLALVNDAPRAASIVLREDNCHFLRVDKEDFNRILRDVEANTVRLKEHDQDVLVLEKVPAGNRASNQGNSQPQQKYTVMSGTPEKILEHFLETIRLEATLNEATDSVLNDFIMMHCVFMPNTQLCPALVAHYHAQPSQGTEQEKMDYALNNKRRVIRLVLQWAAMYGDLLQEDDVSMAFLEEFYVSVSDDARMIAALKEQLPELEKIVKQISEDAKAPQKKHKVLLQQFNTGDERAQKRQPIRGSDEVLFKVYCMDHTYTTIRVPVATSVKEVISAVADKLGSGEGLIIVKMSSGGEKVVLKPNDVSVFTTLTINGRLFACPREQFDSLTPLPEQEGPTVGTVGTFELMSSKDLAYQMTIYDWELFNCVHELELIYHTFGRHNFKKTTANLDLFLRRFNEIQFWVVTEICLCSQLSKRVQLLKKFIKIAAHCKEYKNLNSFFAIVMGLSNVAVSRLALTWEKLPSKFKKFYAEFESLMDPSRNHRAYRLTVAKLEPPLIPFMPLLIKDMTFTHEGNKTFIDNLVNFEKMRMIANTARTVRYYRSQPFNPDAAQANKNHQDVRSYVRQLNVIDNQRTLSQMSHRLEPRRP
Tumor susceptibility gene 101 protein (Homo sapiens), sequence (Q99816 whole entry, looked up, the tested form may be a part): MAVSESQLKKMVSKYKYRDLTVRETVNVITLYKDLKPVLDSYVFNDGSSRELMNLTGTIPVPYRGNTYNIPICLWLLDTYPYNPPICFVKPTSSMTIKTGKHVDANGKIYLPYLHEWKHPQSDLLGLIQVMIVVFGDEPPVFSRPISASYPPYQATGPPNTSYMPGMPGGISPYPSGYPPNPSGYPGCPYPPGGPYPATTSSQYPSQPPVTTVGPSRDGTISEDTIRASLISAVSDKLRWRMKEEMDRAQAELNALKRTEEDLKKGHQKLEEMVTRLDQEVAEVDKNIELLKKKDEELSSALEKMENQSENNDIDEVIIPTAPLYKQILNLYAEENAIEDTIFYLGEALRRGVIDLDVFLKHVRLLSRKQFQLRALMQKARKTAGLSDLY

As to `CC1(C)CC2CC(C)(CN2C(=O)c2cc(-c3ccccc3O)on2)C1` (configuration not stated), the activation was 10.5% [at 17.1 µM, percent relative to cAMP agonist control] in experiment [1] and 17.1% [at 30.8 µM] in experiment [4]. The Potency result in experiment [2] is “inactive”. Besides, the activity change, negative = inhibition in experiment [3] is 5.82% [at 30.8 µM].

Turning to `CC(/C=C1\SC(=S)N(c2ccc(C(=O)O)cc2)C1=O)=C\c1ccccc1`, the activation in experiment [1] was 7.79% [at 17.1 µM, percent relative to cAMP agonist control]; in experiment [4], 18.6% [at 30.8 µM]. Moreover, the Potency result in experiment [2] was “inactive”. Further, in experiment [3], the activity change, negative = inhibition was 1.04% [at 30.8 µM].

Turning to `CCOC(=O)c1c(CSc2ccccc2)n(C)c2cc(Br)c(OCC(O)CNC(CO)(CO)CO)cc12` (configuration not stated), the Potency in experiment [1] is 89.1 µM (active); in experiment [2] it was 26.9 µM (active). For the same compound, the Potency result in experiment [3] and in experiment [4] was “inactive” in each case.

For the compound `CC1(Cc2cc(Cl)ccc2C(F)(F)F)C(=O)Nc2c(Cl)cccc21` (configuration not stated), the Potency result in experiment [1] and in experiment [4] was “inactive” in each case. Also, in experiment [2], the Potency is 30.1 µM (active).

With `O=[N+]([O-])c1ccc(NS(=O)(=O)c2ccccc2)c(Cl)c1`, the Potency entry in experiment [1], in experiment [2], in experiment [3] and in experiment [4] was “inactive” in each case.

On to `CC(=O)N1CCc2nc3sc(C(=O)c4ccc(F)cc4)c(N)c3c(C(F)(F)F)c2C1`, for which the Potency entry in experiment [5], in experiment [1], in experiment [2] and in experiment [3] was “inactive” each time.

On to `COc1ccc(C(=O)c2ccc(Br)cc2)c(OC)c1OC`, for which the Potency result in experiment [1], in experiment [3] and in experiment [4] was “inactive” in each case. For the same compound, in experiment [2], the Potency is 6.01 µM (active).

`Cc1cccc(C)c1NC(=O)CN1C(=O)S/C(=C\c2cccn2-c2cccc(C(=O)O)c2)C1=O`: in experiment [1], the Potency is 100 µM (active). Besides, the Potency entry in experiment [3] and in experiment [4] was “inactive” in each case.

As for `CCOC(=O)c1ccc(/C=C2/C=C(c3ccccc3)N(c3ccc(Cl)c(C(=O)O)c3)C2=O)cc1`, the Potency in experiment [1] is 100 µM (active). The Potency result in experiment [3] was “inactive”.

Regarding `O=c1oc2c3c(ccc2c2ccccc12)OCN(Cc1cccc(Cl)c1)C3`, the Potency result in experiment [1], in experiment [2], in experiment [3] and in experiment [4] was “inactive” each time.

Regarding `COc1ccc(C(=O)NCCn2cc(SCC(=O)NCCc3ccc(OC)c(OC)c3)c3ccccc32)cc1`, the Potency result in experiment [1], in experiment [2], in experiment [3] and in experiment [4] was “inactive” throughout.

Turning to `NC(N)=N/N=C/c1ccc(OCc2ccc(Cl)cc2Cl)cc1`, the activation was 3.24% [at 17.1 µM, percent relative to cAMP agonist control] in experiment [1] and 27.4% [at 30.8 µM] in experiment [4]. Further, the Potency entry in experiment [2] is “inactive”. The activity change, negative = inhibition in experiment [3] was 10.5% [at 30.8 µM].

Consider `COc1cc(/C=C2\SC(=Nc3ccccc3)N(CCc3c[nH]c4ccccc34)C2=O)ccc1OC(C)C(=O)O` (configuration not stated), for which the Potency entry in experiment [1], in experiment [2] and in experiment [4] was “inactive” each time.

With `O=C(O)COc1ccccc1/C=N/Nc1ccc(S(=O)(=O)Nc2ccc(Cl)cc2)cc1[N+](=O)[O-]`, the activation in experiment [1] was 1.99% [at 17.1 µM, percent relative to cAMP agonist control]; in experiment [4], 17.2% [at 30.8 µM]. For the same compound, in experiment [2], the Potency result is “inactive”. Besides, the activity change, negative = inhibition in experiment [3] is -8.36% [at 30.8 µM].

In the case of `CN(C)c1ccc(/C=C(/C(=O)c2ccc(Cl)cc2Cl)n2cncn2)cc1`, the Potency was 112 µM (active) in experiment [1] and 70.8 µM (active) in experiment [4]. Moreover, the Potency entry in experiment [3] is “inactive”.

For the compound `O=C(Nc1cccc(C(F)(F)F)c1)C1Cc2c(-c3ccccc3)ccnc2O1` (configuration not stated), in experiment [1], the activation was 3.96% [at 17.1 µM, percent relative to cAMP agonist control]. The Potency result in experiment [2] was “inactive”. Besides, in experiment [3], the activity change, negative = inhibition was -3.59% [at 30.8 µM].

For `CCOc1ccc(/C=C2\SC(=S)N(NS(=O)(=O)c3ccccc3)C2=O)cc1OC`, the Potency in experiment [1] was 112 µM (active); in experiment [2] it was 37.9 µM (active). Also, the Potency result in experiment [3] and in experiment [4] was “inactive” each time.

Take `COc1cc(/C=C2\CCn3c2nc2cc(C(=O)O)ccc2c3=O)ccc1OC(F)F`: the Potency result in experiment [1], in experiment [2], in experiment [3] and in experiment [4] was “inactive” in each case.

Regarding `COc1ccc2c(c1)C(SCC(=O)NCCc1ccc(Cl)cc1)CC(C)(C)O2` (configuration not stated), the activation in experiment [1] is 12.3% [at 17.1 µM, percent relative to cAMP agonist control]. For the same compound, in experiment [2], the Potency entry was “inactive”. The activity change, negative = inhibition in experiment [3] is 8.95% [at 30.8 µM].

As to `CCc1ccc(N=C2NC(=O)/C(=C/c3ccc(OCC(=O)O)cc3)S2)cc1`, the activation was 8.62% [at 17.1 µM, percent relative to cAMP agonist control] in experiment [1] and 14.2% [at 30.8 µM] in experiment [4]. Also, the Potency entry in experiment [2] is “inactive”. Moreover, in experiment [3], the activity change, negative = inhibition is -19.4% [at 30.8 µM].

With `N#Cc1ccc(CSc2nc(N)cc(N)n2)cc1`, the Potency in experiment [1] was 112 µM (active). Also, the Potency entry in experiment [3] was “inactive”.

With `Cc1cc(C(=O)CCC(=O)N2CCN(S(=O)(=O)c3ccccc3)CC2)c(C)s1`, the Potency in experiment [1] is 112 µM (active). The Potency entry in experiment [3] and in experiment [4] was “inactive” throughout.

With `CCOc1ccccc1CN(CCc1ccc2c(c1)OCO2)Cc1ccccn1`, the activation in experiment [1] is 11.2% [at 17.1 µM, percent relative to cAMP agonist control]. Also, the activity change, negative = inhibition in experiment [3] was 2.25% [at 30.8 µM].

For `S=c1[nH]nc(-c2cc(-c3ccccc3)n[nH]2)n1/N=C/c1ccc(Cl)c(Cl)c1`, the activation in experiment [1] is 2.21% [at 17.1 µM, percent relative to cAMP agonist control]; in experiment [4], 18.4% [at 30.8 µM]. For the same compound, the Potency result in experiment [2] is “inactive”. Besides, the activity change, negative = inhibition in experiment [3] was -11.9% [at 30.8 µM].

As to `COc1cc2ccccc2cc1C(=O)NC(=S)Nc1cccc(C(=O)O)c1`, the activation in experiment [1] is 3.08% [at 17.1 µM, percent relative to cAMP agonist control]; in experiment [4], 7.44% [at 30.8 µM]. Besides, the Potency result in experiment [2] is “inactive”. Further, the activity change, negative = inhibition in experiment [3] was -9.48% [at 30.8 µM].

Regarding `O=C(O)c1ccc(Nc2nc(-c3cc4ccccc4oc3=O)cs2)cc1O`, in experiment [6], the Potency is 63.1 µM (active). Moreover, the Potency entry in experiment [1], in experiment [2] and in experiment [3] was “inactive” each time.

With `CCOC(=O)[C@H]1[C@H]2COc3ccc(C)cc3[C@@H]2N2C(=O)c3ccc(C)cc3NC(=O)[C@@]12C`, in experiment [1], the Potency is 112 µM (active). Further, the Potency result in experiment [3] was “inactive”.

For `O=C(O)CC/C(=C\c1ccc(N2CCCC2)c([N+](=O)[O-])c1)c1nc2ccccc2s1`, the Potency entry in experiment [1], in experiment [2], in experiment [3] and in experiment [4] was “inactive” each time.
